Measured values published in PubChem BioAssay (NCATS).
Inconclusive results are not listed.

Experiment: qHTS for identification of novel therapeutic agents for treatment of microphthalmiaassociated transcription factor (MiT) renal cell carcinoma (RCC) (AID 1963991)
Conditions: CellTiter-Glo, 48 h, stronger effect = lower value
Text: PI: Marston Linehan Ph.D.
Urologic Oncology Branch, Center for Cancer Research (CCR)
National Cancer Institute (NCI), National Institute of Health (NIH), Bethesda, Maryland
MiT-Renal Cell Carcinoma (RCC) is characterized by genomic translocations involving microphthalmia-associated transcription factor (MiT) family members TFE3, TFEB, or MITF. MiT-RCC represents a specific subtype of sporadic RCC that is predominantly seen in young patients and can present with heterogeneous histological features making diagnosis challenging. Moreover, the disease biology of this aggressive cancer is poorly understood and there is no accepted standard of care therapy for patients with advanced disease. Tumor-derived cell lines have been established from human TFE3-RCC providing useful models for preclinical studies. TFE3-RCC tumor derived cell lines and their tissues of origin were characterized by IHC and gene expression analyses. An unbiased high-throughput drug screen was performed to identify novel therapeutic agents for treatment of MiT-RCC. Potential therapeutic candidates were validated in in vitro and in vivo preclinical studies. Mechanistic assays were conducted to confirm the on-target effects of drugs. The results of a high-throughput small molecule drug screen utilizing three TFE3-RCC tumor-derived cell lines identified five classes of agents with potential pharmacological efficacy, including inhibitors of phosphoinositide-3-kinase (PI3K) and mechanistic target of rapamycin (mTOR), and several additional agents, including the transcription inhibitor Mithramycin A. Upregulation of the cell surface marker GPNMB, a specific MiT transcriptional target, was confirmed in TFE3-RCC and evaluated as a therapeutic target using the GPNMB-targeted antibody-drug conjugate CDX-011. […] The results of the high-throughput drug screen and validation studies in TFE3-RCC tumor-derived cell lines have provided in vitro and in vivo preclinical data supporting the efficacy of the PI3K/mTOR inhibitor.
SEQUENCE No. (e.g., 1, 2, 3, etc.); […] (e.g., Cells, Incubation, Reagent, etc.); VALUE; DESCRIPTION.
1; Cells; 3 uL; white, solid-bottom Grenier assay plate.
2; Compounds; 23 nL; Kalypsis pin-tool (Wako USA).
3; Incubation; 48 hr; 37 C, 5% CO2, 95% humidity.
4; Reagent; 3 uL; CellTiter-Glo reagent (Promega).
5; Incubation; 15 min; room temperature.
6; Detection; Luminescence; ViewLux plate reader (PerkinElmer).
NOTES (numbers refer to Sequence numbers above)
1. Quantitative high-throughput screening (qHTS) of 1912 pharmacologically defined small molecule compounds was conducted on three TFE3-fusion cell lines bearing three different fusion partners (UOK109, UOK124, UOK145). Briefly, 500 cells in complete growth media were plated into white, solid-bottom, 1536-well tissue culture treated plates (Grenier Cat. 789173-F) using a Multidrop Combi cassette dispenser.
2. Twenty-three nanoliter of 1912 pharmacologically defined small molecule compounds of the NCATS Mechanism Interrogation PlatE (MIPE) version 4.0 were added to each assay plate using a Pintool Dispenser (Wako) equipped with 1536 pin head.
3. Plates were covered with stainless steel gasketed lids and incubated for 48 hours at standard cell culture conditions.
4. Viability was assessed by adding 3uL of CellTiter-Glo detection reagent (Promega).
5. Plates were covered with gasket lids and incubated for 15 minutes at room temperature.
6. Luminescence was measured on a ViewLux plate reader (PerkinElmer). Post-screen data processing used DMSO controls as 100% viability and empty wells as 0% viability and dose response curve fitting was done for all 11 concentrations for each compound.

[1] = TFE3-RCC UOK109 viability, measured here: UOK109 Z-AUC
[2] = TFE3-RCC viability, measured here: UOK124 Z-AUC
[3] = TFE3-RCC viability, measured here: UOK145 Z-AUC

| SMILES | z-score [1] | z-score [2] | z-score [3] |
| --- | --- | --- | --- |
| COc1nc(-c2ccc3c(c2)OCO3)n(-c2ccc(NC(=O)CSc3ccccc3)cc2)n1 | 0.687 | 0.0138 | 0.717 |
| CCOc1cc(C=C2C(=O)N(c3ccccc3)N=C2C)cc(Cl)c1OCC(=O)OC | 0.66 | 0.208 | 0.267 |
| C1COC(NC(C2CC2)C2CC2)=N1 | 0.422 | 0.218 | 0.0437 |
| NS(=O)(=O)c1cc2c(cc1Cl)NC=NS2(=O)=O | 0.178 | 0.944 | 0.209 |
| O=C(C1CC1)N1CC[C@@H](Cn2c(-c3ccc(-c4ccc5occc5c4)cc3)nc3cnccc32)C1 | 0.57 | 0.377 | 0.609 |
| COc1ccc(CC2=NN3C([C@@H](CCc4ccccc4)[C@@H](C)O)=NC(C)C3C(=O)N2)cc1OC (some centres not stated) | 1.24 | 0.967 | 0.717 |
| CC(C)(C)OC(=O)CN(Cc1ccc(Cl)cc1)Cc1ccc([N+](=O)[O-])s1 | 0.406 | 0.354 | 0.158 |
| NC(=O)c1ccc(I)c([N+](=O)[O-])c1 | 0.172 | 0.616 | -0.107 |
| C[C@]12CC[C@H](O)CC1=CC[C@@H]1[C@H]2CC[C@]2(C)C(c3cccnc3)=CC[C@H]12 | 0.87 | 0.84 | 0.924 |
| O=c1n(CCCN2CCN(c3cccc(Cl)c3)CC2)nc2ccccn12 | -0.148 | 0.322 | 1.01 |
| CC(C)(Sc1ccc(CCN(CCCCC2CCCCC2)C(=O)NC2CCCCC2)cc1)C(=O)O | 0.806 | 0.0749 | 0.555 |
| Cc1n[nH]c(C)c1Cc1sc2c(c1C(=O)N1C[C@H](O)CO1)c(=O)n(C)c(=O)n2CC(C)C | 0.549 | 0.656 | 0.704 |
| Clc1cccc(Cl)c1NC1=NCCN1 | 0.351 | 0.654 | -0.377 |
| N[C@@H]1CONC1=O | 0.394 | 0.295 | 0.675 |
